Compound activity deposited in PubChem BioAssay by National Center for Advancing Translational Sciences (NCATS).
Rows were chosen to be rich in hits. Some 7.2% of all compounds tested hit in one or more screens of this group.
HEK293 viab – GF-AFC viability counterscreen for inhibitors of alpha-synuclein gene (SNCA) expression | HEK-293-SNCA-luc viability, GF-AFC fluorescence, 24 h | Potency, µM (series often up to 57.1 µM), hits mostly cytotoxic | 0.12% of 150,000 active | AID 1671193, 2021; further: nearly all actives have a fitted effect of over 30% in size
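Cytotoxicity counterscreen: after 24 h compound treatment of genome-edited SNCA-luciferase HEK-293 cells, live-cell protease substrate GF-AFC read by fluorescence after 30 min; activity scaled between DMSO (0%) and medium-only (-100%), curves Hill-fitted.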
Luciferase inh – Firefly luciferase inhibition profiling of diverse chemical library using quantitative high-throughput screening; purified P. pyralis luciferase, luminescence, biochemical; Potency, µM (top dose mostly 115 µM), hits mostly inhibitors; AID 1347043, 2019; 2.5% of 76,000 active; Luciferin 4-monooxygenase (Photinus pyralis), P08659; further: nearly all actives have a fitted effect of over 65% in size
Target sequence (P08659 whole entry, looked up): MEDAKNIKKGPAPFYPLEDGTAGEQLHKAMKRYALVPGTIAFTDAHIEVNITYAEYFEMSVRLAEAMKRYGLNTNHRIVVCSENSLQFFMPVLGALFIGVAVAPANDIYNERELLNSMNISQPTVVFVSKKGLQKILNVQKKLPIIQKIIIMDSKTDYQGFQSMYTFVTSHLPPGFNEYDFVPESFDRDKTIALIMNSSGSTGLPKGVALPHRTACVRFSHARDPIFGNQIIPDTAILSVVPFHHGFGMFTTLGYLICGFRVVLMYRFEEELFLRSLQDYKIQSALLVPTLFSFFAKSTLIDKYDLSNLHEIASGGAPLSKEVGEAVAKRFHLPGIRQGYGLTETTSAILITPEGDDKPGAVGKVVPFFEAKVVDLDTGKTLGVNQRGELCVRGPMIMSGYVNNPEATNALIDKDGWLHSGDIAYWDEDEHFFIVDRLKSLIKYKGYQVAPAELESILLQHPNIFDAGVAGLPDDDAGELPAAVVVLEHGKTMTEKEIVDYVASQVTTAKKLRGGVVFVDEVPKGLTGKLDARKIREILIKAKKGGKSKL
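Purified 10nM P. pyralis luciferase with 10uM D-luciferin and 10uM ATP in 50mM Tris acetate pH 7.5, 10mM Mg acetate, 0.01% Tween-20, 0.05% BSA. qHTS titration; luminescence read by CCD imager.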
NPR1 antag – Natriuretic polypeptide receptor (hNpr1) antagonism - Primary qHTS; 1.6% of 76,000 active; HEK293 hNpr1 GloSensor cGMP, ANP-stimulated luminescence; AID 1347048, 2019; Potency, µM (titrated, usually from 46.3 µM), usual class: inhibitors; calls by dose curve; further: nearly all actives have a fitted effect of over 60% in size
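Compound pre-incubated 30 min at room temperature on GloSensor-loaded HEK293 cells stably carrying hNpr1 and the pGS-40F cGMP biosensor. Stimulation uses hNppA at 0.1 nM final; luminescence is taken at baseline and 20 min post-agonist.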
3T3 cytotox – Cytotoxic Profiling in NIH 3T3 Cell Line of Diverse Libraries Using Quantitative High-Throughput Screening; NIH 3T3 viability, CellTiter-Glo ATP luminescence, 48-72 h; Potency, µM (highest dose often 96.7 µM), usual class: inhibitors; 4.3% of 94,000 active; further: nearly all actives have a fitted effect of over 55% in size
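Mouse fibroblast NIH 3T3 cells, 400 per well, received compound via pintool and were incubated for 48 or 72 hr prior to CellTiter-Glo ATP luminescence measurement.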
HEK293 tox – Cytotoxic Profiling in HEK 293 Cell Line of Diverse Libraries Using Quantitative High-Throughput Screening; HEK 293 viability, ATP luminescence (CellTiter-Glo), 48-72 h; Potency, µM (series often up to 115 µM), usual class: inhibitors; 6.6% of 94,000 active; further: nearly all actives have a fitted effect of over 60% in size
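ATP-coupled CellTiter-Glo luminescence served as viability read-out, recorded 10 min after reagent addition at room temperature. HEK 293 cells, 250 cells/well, had been incubated with pintool-transferred compound for 48 or 72 hr at 37 degree Celsius.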
SNCA expr inhib – Primary qHTS assay for inhibitors of alpha-synuclein gene (SNCA) expression; AID 1671194, 2021; HEK-293 SNCA-luciferase knock-in, luminescence, 24 h; 0.17% of 140,000 active; Potency, µM (titrated, usually from 57.2 µM), actives largely listed as inhibitors; further: nearly all actives have a fitted effect of over 45% in size
Of the large screens only hits and unclear results are named; the others gave an inactive call. Unless noted, the call rests on the fitted dose curve; in most records, active means well fitted curve in the direction sought with a large enough effect; inconclusive means small, poorly fitted or top-dose-only effect, or another doubt; inactive means no such curve, though single readings can be large; an effect the other way counts as inactive or inconclusive.

O=C(NC[C@H]1O[C@H](Cc2cc(-c3ccc(F)cc3)on2)CC[C@@H]1O)NC1CCCCC1	Luciferase inh 71µM, NPR1 antag 10µM, 3T3 cytotox 89µM, HEK293 tox inconclusive
O=C(Cc1c[nH]c2ncc(-c3cccc(CO)c3)cc12)NCc1cccnc1	3T3 cytotox inconclusive
CCC1Oc2ccc(NC(=O)c3ccc([N+](=O)[O-])cc3)cc2CN(Cc2ccc(F)cc2)C1=O (configuration not stated)	3T3 cytotox inconclusive, HEK293 tox inconclusive
O=C(c1ccc2ccccc2n1)N1CCC(Cc2ccc(CN3CCOCC3)cc2)CC1	3T3 cytotox inconclusive, HEK293 tox 35µM (no result: Luciferase inh, NPR1 antag)
COc1cccc(CNC(=O)c2cc(-c3ccsc3)nc3c2cnn3C)c1	3T3 cytotox 25µM, HEK293 tox 56µM, SNCA expr inhib inconclusive (no result: Luciferase inh, NPR1 antag)
COC(=O)c1cccc(NC(=S)N[C@H]2CO[C@H]3[C@@H]2OC[C@@H]3n2cc(CC3CCCCC3)nn2)c1	HEK293 viab inconclusive, NPR1 antag inconclusive, 3T3 cytotox inconclusive, HEK293 tox 40µM
Cn1ncc2c(C(=O)N3CCN(Cc4ccccc4)CC3)cc(-c3ccc(Cl)cc3Cl)nc21	3T3 cytotox inconclusive, HEK293 tox 40µM (no result: Luciferase inh, NPR1 antag)
CC1(c2ccccc2)N(Cc2cccnc2)C(=O)OC12CCN(C(=O)C1CCC1)CC2 (configuration not stated)	3T3 cytotox 17.8µM
N#Cc1cccc(CN2CC[C@@H]3OCC(=O)N(Cc4c[nH]c5ccccc45)[C@H]3CC2)c1	3T3 cytotox inconclusive, HEK293 tox 100µM
O=S(=O)(c1ccccc1)c1nc(-c2ccc(F)cc2)oc1NCc1ccccc1	none (no result: Luciferase inh, NPR1 antag, 3T3 cytotox, HEK293 tox)
O=C(NCc1ccccc1Cl)c1ccc2nnc(-c3cc(C(F)(F)F)cc(C(F)(F)F)c3)n2c1	3T3 cytotox inconclusive, HEK293 tox inconclusive (no result: Luciferase inh, NPR1 antag)
O=C(NC1CCCN(c2cc(-c3ccc(F)cc3)[nH]n2)C1)c1ccccc1Br (configuration not stated)	3T3 cytotox inconclusive, HEK293 tox inconclusive
CCOc1ccc(NC(=O)c2ccc3c(c2)N(C)C2CCCCN2C3=O)cc1 (configuration not stated)	Luciferase inh inconclusive, 3T3 cytotox inconclusive, HEK293 tox inconclusive
CC(C)C[C@@H]1N[C@H](C(=O)N2CCN(C)CC2)Cc2c[nH]c3cccc1c23	none
COCCNC(=O)[C@H]1C[C@H](Oc2ccccc2)CN1C(=O)CC(C)C	3T3 cytotox inconclusive, HEK293 tox inconclusive
CN(C)c1ccc(CN2CC(N3CCc4ccccc43)C2)cc1	3T3 cytotox 89µM, HEK293 tox 89µM
O=C1Cc2c(-c3ccccc3OCc3ccccc3)n[nH]c2CN1Cc1ccccn1	3T3 cytotox inconclusive, HEK293 tox 100µM, SNCA expr inhib inconclusive
COc1cccc(CN2CCC(C(=O)Nc3ccccc3-c3cccc(OC)c3)CC2)c1	NPR1 antag inconclusive, 3T3 cytotox inconclusive, HEK293 tox 22µM
COCc1nc(C2CCN(C(=O)c3ccco3)C2)no1 (configuration not stated)	SNCA expr inhib inconclusive
O=C1COc2ccc(-c3ccccc3)nc2CN1CCOc1ccccc1	3T3 cytotox 45µM, HEK293 tox inconclusive
c1ccc(-n2cc(CN3CCCC(OCc4cccnc4)C3)nn2)cc1 (configuration not stated)	none
CCc1ccccc1S(=O)(=O)N1CCC(n2cnnc2C)CC1	none
COCCNC(=O)Cc1c[nH]c2ncc(-c3ccc(OC)cc3)cc12	Luciferase inh inconclusive, 3T3 cytotox 22.4µM, HEK293 tox inconclusive
Cc1nnc2ccc(N3CCC(NC(=O)Cc4cccc(Cl)c4)C3)nn12 (configuration not stated)	3T3 cytotox inconclusive (no result: HEK293 viab, Luciferase inh, NPR1 antag, SNCA expr inhib)
Cc1ccc(CNC(=O)CC2Sc3ncccc3N(C)C2=O)cc1 (configuration not stated)	none
COc1ccc2c(c1)C(COCc1ccc(C(=O)O)cc1)=CC(C)(C)CO2	3T3 cytotox inconclusive (no result: HEK293 viab, Luciferase inh, NPR1 antag, SNCA expr inhib)
CCOC(=O)c1ccc(N2C(=O)c3n[nH]c(-c4cccs4)c3C2c2ccc(C)cc2)cc1 (configuration not stated)	none (no result: Luciferase inh, NPR1 antag, 3T3 cytotox, HEK293 tox)
OCc1ccc(CN2C[C@H](O)C[C@H]2c2nc(-c3ccc4c(c3)OCO4)no2)o1	Luciferase inh 17.8µM
